# Shown are actives, neighbours in structure and some others; about 6.7% of the full set was active somewhere.
# C diff HTS: C. difficile growth inhibitors, primary screen, HTS | Clostridium difficile clinical isolate growth, OD600, 24 h; active compounds read low | 86,000 compounds, 0.25% hits | growth activity, negative = inhibition, % at 16 µg/mL (by protocol) | AID 1259249, 2017;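 active means mean growth activity at or below -80% and every replicate also at or below -80%; inconclusive means mean at or below -80% but some replicate above -80%; inactive means mean growth activity above -80%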;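 further: 0% = DMSO wells and -100% = levofloxacin 16 µg/mL wells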
# Pf Dd2 inh: P. falciparum Dd2 growth inhibitors, primary screen, SYBR Green fluorescence, single dose replicates; 72 h; active compounds read low; activity change, % at 10 µM; 94,000 compounds, 2.3% hits; AID 1159554, 2015; in the data active means activity change below about -80%; inconclusive means no clear call, values can overlap the other calls
# T cruzi growth-1: T. cruzi intracellular proliferation inhibitors, primary screen, cell-based, beta-gal Tulahuen parasites, NIH3T3 host, luminescence; inhibition, % at 8.34 µM; T. cruzi beta-gal in NIH3T3, GalScreen luminescence, 90 h; 77,000 compounds, 5.9% hits; AID 624255, 2012;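 active means mean inhibition above about 93%, with at least 55% of replicates each passing it, limit read from the data, passing the limit was not always enough; inconclusive means only one of those two conditions holds; inactive means neither condition holds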
# T cruzi growth-2: T. cruzi intracellular proliferation inhibitors, confirmation, cell-based, NIH3T3 host, beta-gal parasite, luminescence, cherry-pick. shares compounds with T cruzi growth-1. T. cruzi beta-gal in NIH3T3, GalScreen luminescence, 90 h. inhibition, % at 8.35 µM. 5,600 compounds, 72% hits. AID 651739, 2012;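 active means mean replicate inhibition above about 95% and at least 55% of replicates individually reaching it, limit read from the data; inconclusive means only one of the two criteria is met; inactive means neither criterion is met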
# T cruzi growth-3: inhibitors of intracellular T. cruzi replication, confirmation, NIH3T3 host cells, beta-gal parasites, cherry-pick, set 2; shares compounds with T cruzi growth-1; T. cruzi beta-gal in NIH3T3, GalScreen luminescence, 90 h; inhibition, % at 2.09 µM; 5,600 compounds, 21% hits; AID 651740, 2012;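 active means mean inhibition above about 95%, with at least 55% of replicates also reaching it, limit read from the data; inconclusive means meets just one of the two conditions; inactive means meets neither condition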;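 further: plate controls were neutral control median for no effect and positive control median for full effect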
# 3T3 cytotox: cytotoxicity in mouse NIH/3T3 fibroblasts, confirmation, cytotoxicity control for T. cruzi proliferation inhibitor project, cell-based, cherry-pick, single point; AID 651742, 2012; cytotoxicity (signal decrease), % at 8.35 µM; 5,600 compounds, 14% hits; shares compounds with T cruzi growth-1; NIH/3T3 viability, CellTiter-Glo ATP luminescence, 90 h;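 active means mean signal decrease across replicates above about 35% based on untreated-well scatter, with enough replicates individually passing, limit read from the data; inconclusive means no rule stated though some were filed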;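 further: 0% = median of neutral control wells and 100% = median of positive control wells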
# NIH3T3 tox 2: NIH/3T3 fibroblast cytotoxicity, confirmation, cytotoxicity control, cell-based, cherry-pick, single point, set 2; shares compounds with T cruzi growth-1; NIH/3T3 viability, CellTiter-Glo ATP luminescence, 90 h; inhibition, % at 24.9 µM; 5,600 compounds, 56% hits;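 active means mean loss of cell viability signal at or above a set limit, and enough replicates individually reaching it; inconclusive means meets only the mean limit or only the replicate share; inactive means meets neither condition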;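 further: 0% = median of neutral control wells and 100% = median of positive control wells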
# * = called active by the depositor; ? = inconclusive; / = not tested or not shown.
SMILES,C diff HTS,Pf Dd2 inh,T cruzi growth-1,T cruzi growth-2,T cruzi growth-3,3T3 cytotox,NIH3T3 tox 2
Cc1ccc(S(=O)(=O)N(C)C[C@@H]2OCCCC[C@H](C)Oc3ccc(NC(=O)NC(C)C)cc3C(=O)N([C@H](C)CO)C[C@@H]2C)cc1,-1,-55,21,/,/,/,/
C[C@H]1CCCCO[C@@H](CN(C)C(=O)Nc2ccc(F)cc2)[C@@H](C)CN([C@@H](C)CO)C(=O)c2cc(NC(=O)Nc3ccc(C(F)(F)F)cc3)ccc2O1,4,16,102*,102*,111*,7,14
CCNC(=O)[C@H]1[C@H](CO)[C@H]2Cn3c(ccc(-c4ccncc4)c3=O)[C@@H]1N2CC1CC1,-1,6,32,/,/,/,/
COc1ccc(NC(=O)Nc2ccc3c(c2)C(=O)N([C@@H](C)CO)C[C@@H](C)[C@@H](CN(C)S(=O)(=O)c2cn(C)cn2)OCCCC[C@@H](C)O3)cc1,-7,-15,-86,/,/,/,/
C[C@H]1CN([C@@H](C)CO)C(=O)c2cccc(N(C)C)c2O[C@@H]1CN(C)Cc1ccc(Cl)c(Cl)c1,-19,-36,100*,108*,47,16,103*
C[C@@H]1CN([C@H](C)CO)S(=O)(=O)c2ccc(-c3ccccc3)cc2O[C@H]1CN(C)C(=O)C1CC1,-11,-2,116,/,/,/,/
Cc1ccc(S(=O)(=O)N(C)C[C@@H]2Oc3cc(C#CC4CCCC4)ccc3S(=O)(=O)N([C@@H](C)CO)C[C@@H]2C)cc1,21,-61,125*,93,112*,8,40*
C[C@@H]1CCCCO[C@H](CN(C)C(=O)Nc2ccc(C(F)(F)F)cc2)[C@H](C)CN([C@@H](C)CO)C(=O)c2cc(NS(=O)(=O)c3ccccc3)ccc2O1,5,-79,77,/,/,/,/
C[C@H](CO)N1C[C@H](C)[C@H](CN(C)S(=O)(=O)c2cccc(F)c2)Oc2ncc(-c3cc4ccccc4o3)cc2C1=O,9,-56,/,/,/,/,/
C[C@H](CO)N1C[C@H](C)[C@H](CN(C)Cc2ccc(C(=O)Nc3ccccc3N)cc2)Oc2ccc(NC(=O)Nc3ccc4c(c3)OCO4)cc2C1=O,-2,-69,99,/,/,/,/
COc1ccccc1-c1ccc([C@@H]2[C@@H](C#N)N(C(=O)C3CCCC3)[C@@H]2CO)cc1,-2,-31,/,/,/,/,/
CCN1[C@H](C(=O)Nc2ccccc2)[C@@H](CO)[C@@H]2Cn3c(ccc(-c4ccncc4)c3=O)[C@@H]21,2,-4,14,/,/,/,/
C[C@@H]1CCCCO[C@@H](CN(C)S(=O)(=O)c2ccccc2)[C@H](C)CN([C@@H](C)CO)C(=O)c2cc(NS(=O)(=O)c3ccc(Cl)cc3)ccc2O1,-8,-1,116*,101*,78,-6,-6
C[C@@H]1CCCCO[C@@H](CN(C)C(=O)Nc2ccc(C(F)(F)F)cc2)[C@H](C)CN([C@H](C)CO)C(=O)c2cc(NC(=O)Cc3ccccc3)ccc2O1,9,-78,?,106*,104*,-20,16
C[C@H]1CN([C@@H](C)CO)S(=O)(=O)c2ccc(C#Cc3cccc(F)c3)cc2O[C@H]1CN(C)C,5,-71,-26,/,/,/,/
COc1ccc(NC(=O)N(C)C[C@@H]2OCCCC[C@@H](C)Oc3ccc(NC(=O)Nc4ccc(C(F)(F)F)cc4)cc3C(=O)N([C@@H](C)CO)C[C@@H]2C)cc1,-8,-79,/,/,/,/,/
N#C[C@H]1[C@@H](c2ccc(C3=CCCCC3)cc2)[C@H](CO)N1C(=O)NC1CCCCC1,1,30,100*,105*,83,41*,54*
C[C@H](CO)N1C[C@H](C)[C@@H](CN(C)C(=O)Nc2cccc3ccccc23)OCCCC[C@H](C)Oc2ccc(NS(C)(=O)=O)cc2C1=O,-6,-23,-10,/,/,/,/
CCN1[C@@H]2c3ccc(-c4cccc(F)c4)c(=O)n3C[C@@H]2[C@@H](CO)[C@@H]1C(=O)N[C@@H](C)c1ccccc1,2,-11,102*,25,30,1,25*
